# Experimental data as given in PubChem BioAssay.
# Values joined by “and” are separate entries in the source; they are usually repeats but may differ in a detail not shown here. Identical values can stand only once. For part of these data: Potency and affinity values are given separately. Active and inactive are the calls of the source. Unless noted, how the calls were made is not given here.
# How the values were obtained:
# [1] = blockers of polyQ-driven CASP3 activation – cell-based (AID 1583); settings: polyglutamine-induced caspase-3 activation, cell assay; stronger effect = higher value;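 tested at 10 µM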
# [2] = yeast 75Q aggregation reduction – 75Q-TubU reporter (AID 1593); settings: Yeast 75Q polyglutamine aggregation reporter
# [3] = restoration of touch response, mutant HTT neurons – whole organism, C. elegans mechanosensory neurons, N-terminal huntingtin (AID 1599); settings: C. elegans polyQ-huntingtin mechanosensory neurons, stronger effect = higher value
# [4] = blockers of cytochrome c efflux from mitochondria – biochemical, purified mitochondria (AID 1603); settings: stronger effect = lower value;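 further: mouse liver mitochondria challenged with calcium chloride; signal normalized to the plate average as 100%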
# [5] = polyglutamine aggregate formation blockers (AID 1604); settings: polyglutamine-induced protein aggregation inhibition assay; stronger effect = higher value; tested at 2.5 µM
# [6] = glutamate transport activators, MN-1 cells, MN-1 cell line (AID 1612); settings: MN-1 motor neuron cells, stronger effect = higher value;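 further: tested at 1 µM final; 0% = mean of DMSO vehicle wells on each plate; positive means more glutamate uptake than control and negative means less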
# [7] = GFP-Q80 aggregate reduction, neuronal-like cells, cell-based, NGF-treated PC12, GFPQ80 (AID 1614); settings: PC12 NGF-treated GFP-polyQ80 inclusion reduction;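 further: lower means fewer inclusions and 0 means no inclusions at all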
# [8] = 75Q-TubH aggregate inhibition, S. cerevisiae, yeast (AID 1616); settings: S. cerevisiae 75Q-TubH polyglutamine aggregation suppression; stronger effect = higher value
# [9] = P. berghei load reduction in hepatocytes – cell-based, HepG2, luciferase luminescence, HepG2 viability, primary screen (AID 624349; in the data active means parasite load remaining mostly below about 12%, no sharp cut-off; inactive means mostly above about 10%;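 further: 100% = mean of DMSO negative control wells on the same plate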); settings: P. berghei liver stage in HepG2, luciferase luminescence, concentration not given here; parasite load remaining: stronger effect = lower value; viability: measured here: HepG2 viability without parasites
# [10] = test system: Aerobactin synthetase IucA (Klebsiella pneumoniae hvKP1); test: IucA enzyme inhibition, primary screen, biochemical, Spectrum library (AID 1346200); settings: malachite green pyrophosphate, A620, at 8 µM, stronger effect = lower value;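 further: 100% = wells without compound and 0% = wells lacking enzyme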
# [11] = viability loss with induced miR-34 in A549 – imaging, A549 dox-inducible miR-34, nuclei and caspase counts, primary screen (AID 1347080;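 active means compounds whose cell count with miR-34 switched on is under 0.7 times the count with it off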); settings: A549 miR-34 inducible, Hoechst nuclei count, 48 h
# [12] = molecular target: Mitogen-activated protein kinase 7 (Homo sapiens) (UniProt Q13164); test: Gal4-ERK5 driven luciferase induction – cell-based, HTS, primary screen (AID 1508626;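 active means luciferase signal above three times the same-plate solvent-only control wells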;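 further: luciferase driven by Gal4-ERK5 fusion binding five Gal4 sites before minimal TATA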); settings: HeLa Gal4-ERK5 transactivation, 18 h, at 5 µM, stronger effect = higher value
# Mitogen-activated protein kinase 7 (Homo sapiens), sequence (Q13164 whole entry, looked up, the tested form may be a part): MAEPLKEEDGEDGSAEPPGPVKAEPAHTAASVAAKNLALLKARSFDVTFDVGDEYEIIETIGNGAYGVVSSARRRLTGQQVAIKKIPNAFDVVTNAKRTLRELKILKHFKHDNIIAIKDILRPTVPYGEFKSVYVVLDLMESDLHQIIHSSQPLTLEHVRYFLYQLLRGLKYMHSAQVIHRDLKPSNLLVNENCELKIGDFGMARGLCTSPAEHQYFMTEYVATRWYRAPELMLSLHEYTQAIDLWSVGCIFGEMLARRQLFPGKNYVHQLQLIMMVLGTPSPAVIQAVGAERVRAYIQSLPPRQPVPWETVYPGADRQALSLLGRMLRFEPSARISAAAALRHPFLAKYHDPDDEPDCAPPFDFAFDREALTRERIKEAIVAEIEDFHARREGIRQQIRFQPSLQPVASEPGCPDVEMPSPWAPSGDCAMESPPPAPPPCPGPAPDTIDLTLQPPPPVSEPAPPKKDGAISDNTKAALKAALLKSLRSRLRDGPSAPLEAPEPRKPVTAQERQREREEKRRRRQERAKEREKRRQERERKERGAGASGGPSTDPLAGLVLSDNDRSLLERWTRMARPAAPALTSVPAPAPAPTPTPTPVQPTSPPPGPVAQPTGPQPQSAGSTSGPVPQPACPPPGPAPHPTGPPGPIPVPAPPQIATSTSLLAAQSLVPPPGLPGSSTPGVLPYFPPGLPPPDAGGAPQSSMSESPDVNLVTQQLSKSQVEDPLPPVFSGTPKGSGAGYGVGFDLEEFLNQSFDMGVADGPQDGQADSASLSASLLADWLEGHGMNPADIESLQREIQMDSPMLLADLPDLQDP
# [13] = test system: Aerobactin synthetase IucA (Klebsiella pneumoniae, hypervirulent); test: biochemical IucA inhibition screen of LOPAC library by absorbance (AID 1346212); settings: IucA enzyme assay, absorbance (OD) readout; stronger effect = lower value;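 tested at 8 µM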;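 further: 100% = no compound wells and 0% = no enzyme wells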
compound,measurement,setting,value
O=C1CC2OCC=C3CN4CC[C@]56c7ccccc7N1C5[C@H]2[C@H]3CC46 (some centres not stated),inhibition,[1],-12.5%
same,score,[2],1.28
same,rescue above control,[3],-0.21
same,cytochrome c release ratio,[4],1
same,inhibition of aggregation,[5],70.4%
same,glutamate uptake change,[6],-17.6%
same,inclusion score,[7],1
same,aggregation suppression score,[8],0.688
same,parasite load remaining,[9],113% (inactive) and 54.7% (inactive)
same,viability,[9],71.9% and 95.5%
same,activity remaining,[10],121% (inactive)
same,fold change,[11]; stronger effect = lower value,0.917 (inactive)
same,fold change,[11]; measured here: relative caspase fold change +Dox/-Dox,1.82
same,cell count,"[11]; measured here: total cells with miR-34 induction, stronger effect = lower value",11700
same,cell count,[11]; measured here: total cells without miR-34 induction,12700
O=c1ccc2c(O)c3ccoc3cc2o1,activity remaining,[10],96.6% (inactive)
same,luciferase signal,[12],32 AU (inactive)
N#C/C(=C\c1c[nH]c2ccccc12)C(=O)c1ccc(O)c(O)c1,remaining activity,[13],97.5% (inactive)
N=C(N)SCCc1cccc(CCSC(=N)N)c1,remaining activity,[13],110% (inactive)
C/C=C(\C)C(=O)O[C@H]1C[C@@H](OC(C)=O)[C@@]2(C(=O)OC)CO[C@@H]3C2[C@]12CO[C@](O)(C(=O)OC)[C@H]2[C@](C)(C12O[C@@]1(C)[C@H]1C[C@@H]2OC2OC=C[C@@]21O)[C@@H]3O (some centres not stated),inhibition,[1],0.47%
same,score,[2],1.31
same,rescue above control,[3],3.11
same,cytochrome c release ratio,[4],1.46
same,inhibition of aggregation,[5],72.4%
same,glutamate uptake change,[6],12.4%
same,inclusion score,[7],2
same,aggregation suppression score,[8],1
same,parasite load remaining,[9],62.6% (inactive)
same,viability,[9],97.8%
same,activity remaining,[10],89% (inactive)
C=C[C@@H]1C2=CCOC(=O)C2=CO[C@H]1O[C@@H]1O[C@H](CO)[C@@H](O)[C@H](O)[C@H]1O,activity remaining,[10],126% (inactive)
same,luciferase signal,[12],64 AU (inactive)
CC(=O)Oc1cc(C(C)C)c(OCCN(C)C)cc1C,remaining activity,[13],118% (inactive)
CCC(C)N(C)C(=O)c1cc2ccccc2c(-c2ccccc2Cl)n1 (configuration not stated),remaining activity,[13],116% (inactive)
NC1CONC1=O (configuration not stated),remaining activity,[13],120% (inactive)
C[C@]12CCC3C(CC[C@H]4CC(=O)CC[C@]34C)C1CCC2=O (some centres not stated),parasite load remaining,[9],63.7% (inactive)
same,viability,[9],96.1%
same,activity remaining,[10],94.5% (inactive)
CNC(Cc1c[nH]c2ccccc12)C(=O)O (configuration not stated),parasite load remaining,[9],105% (inactive)
same,viability,[9],73.8%
same,activity remaining,[10],108% (inactive)
same,luciferase signal,[12],36 AU (inactive)
